Data taken from the supplement of paper PMC11732987, “Enantioselective OTUD7B fragment discovery through chemoproteomics screening and high-throughput optimisation” (Communications Chemistry, 2025).

Tests used:
Assay in all cases: log2 ratio of Biotin-Ahx-Ub-VS probe labelling (fragment/DMSO); higher = less target engagement (more negative = stronger competition), active = hit call of the paper (q ≤ 0.05, log2 ratio ≤ -1)
Settings in all cases: compound concentration: 200 uM; treatment time: 3 h
[1] = biological target: USP34 (UniProt Q70CQ2)
How it was run: (§1)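 Labelled DUBs from HEK293T lysate were NeutrAvidin-enriched, digested with LysC and trypsin, and run by diaPASEF LC-MS/MS. Before that, each 495 µg sample in Tris/CHAPS/IGEPAL buffer with protease inhibitors was treated in triplicate with fragment at 200 µM or vehicle for 3 h, then with Biotin-Ahx-Ub-VS at 0.5 µM final for 1 h. Values are average log2 ratios of fragment over vehicle by unpaired t-test, based on global-median-normalised Spectronaut label-free quantities from proteins with ≥2 unique peptides.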

[2] = biological target: T1, USP36 (UniProt Q9P275)
T1 sequence (whole entry): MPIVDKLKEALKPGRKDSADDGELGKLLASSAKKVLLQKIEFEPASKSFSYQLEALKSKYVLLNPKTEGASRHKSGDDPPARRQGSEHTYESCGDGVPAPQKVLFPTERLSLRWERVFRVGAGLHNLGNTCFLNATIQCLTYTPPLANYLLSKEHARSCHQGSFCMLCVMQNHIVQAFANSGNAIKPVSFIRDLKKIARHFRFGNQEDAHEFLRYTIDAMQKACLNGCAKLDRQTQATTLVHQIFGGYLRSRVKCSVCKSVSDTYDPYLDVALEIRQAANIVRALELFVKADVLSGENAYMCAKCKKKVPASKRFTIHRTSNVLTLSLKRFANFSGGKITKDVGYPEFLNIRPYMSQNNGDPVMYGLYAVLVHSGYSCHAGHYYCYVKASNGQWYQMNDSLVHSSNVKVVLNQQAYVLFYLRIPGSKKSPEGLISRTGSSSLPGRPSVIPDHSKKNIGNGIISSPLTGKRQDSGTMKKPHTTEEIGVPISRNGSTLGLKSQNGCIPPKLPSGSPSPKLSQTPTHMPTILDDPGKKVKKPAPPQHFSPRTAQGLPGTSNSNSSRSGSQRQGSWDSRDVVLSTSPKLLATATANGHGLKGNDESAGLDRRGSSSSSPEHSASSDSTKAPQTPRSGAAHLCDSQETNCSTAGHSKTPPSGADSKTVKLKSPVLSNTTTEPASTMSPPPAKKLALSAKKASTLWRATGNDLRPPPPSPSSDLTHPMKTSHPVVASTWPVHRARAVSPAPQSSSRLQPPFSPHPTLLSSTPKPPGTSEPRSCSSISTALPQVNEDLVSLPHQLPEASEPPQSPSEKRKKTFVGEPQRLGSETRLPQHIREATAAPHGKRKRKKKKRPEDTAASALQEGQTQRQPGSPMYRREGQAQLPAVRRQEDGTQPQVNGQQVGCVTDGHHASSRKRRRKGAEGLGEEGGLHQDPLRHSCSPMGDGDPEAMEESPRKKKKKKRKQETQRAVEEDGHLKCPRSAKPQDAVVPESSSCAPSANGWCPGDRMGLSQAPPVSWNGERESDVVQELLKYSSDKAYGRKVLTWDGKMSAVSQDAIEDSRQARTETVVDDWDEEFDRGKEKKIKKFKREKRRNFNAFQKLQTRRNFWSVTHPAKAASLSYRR
How it was run: as §1

[3] = biological target: T2, USP38 (UniProt Q8NB14)
T2 sequence (whole entry): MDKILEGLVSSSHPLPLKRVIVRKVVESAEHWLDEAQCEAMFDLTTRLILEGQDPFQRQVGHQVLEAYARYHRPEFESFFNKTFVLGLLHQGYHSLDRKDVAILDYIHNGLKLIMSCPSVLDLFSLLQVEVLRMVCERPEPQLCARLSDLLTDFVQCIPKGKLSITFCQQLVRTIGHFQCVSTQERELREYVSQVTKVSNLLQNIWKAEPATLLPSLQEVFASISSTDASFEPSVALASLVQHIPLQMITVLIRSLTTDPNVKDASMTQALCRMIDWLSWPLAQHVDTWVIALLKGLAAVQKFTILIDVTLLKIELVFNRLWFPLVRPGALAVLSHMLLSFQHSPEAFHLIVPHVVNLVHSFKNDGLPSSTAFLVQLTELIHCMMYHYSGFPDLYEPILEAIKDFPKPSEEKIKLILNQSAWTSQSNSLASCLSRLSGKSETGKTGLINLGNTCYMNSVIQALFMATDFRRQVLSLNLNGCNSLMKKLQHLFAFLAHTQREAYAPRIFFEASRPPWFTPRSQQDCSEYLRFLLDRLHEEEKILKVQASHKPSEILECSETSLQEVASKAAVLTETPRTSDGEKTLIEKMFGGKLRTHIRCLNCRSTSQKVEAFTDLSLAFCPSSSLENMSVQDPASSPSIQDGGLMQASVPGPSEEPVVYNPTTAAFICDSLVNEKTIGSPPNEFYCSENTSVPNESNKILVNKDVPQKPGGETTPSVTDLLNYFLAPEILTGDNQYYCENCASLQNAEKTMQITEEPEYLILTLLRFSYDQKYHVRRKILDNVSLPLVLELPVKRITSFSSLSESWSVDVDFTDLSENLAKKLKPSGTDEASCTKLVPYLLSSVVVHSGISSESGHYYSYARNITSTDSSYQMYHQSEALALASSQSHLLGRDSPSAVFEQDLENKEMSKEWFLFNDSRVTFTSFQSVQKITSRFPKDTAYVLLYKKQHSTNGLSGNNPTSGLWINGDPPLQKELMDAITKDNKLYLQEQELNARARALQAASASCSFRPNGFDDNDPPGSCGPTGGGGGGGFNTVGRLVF
How it was run: as §1

[4] = biological target: T3, USP39 (UniProt Q53GS9)
T3 sequence (whole entry): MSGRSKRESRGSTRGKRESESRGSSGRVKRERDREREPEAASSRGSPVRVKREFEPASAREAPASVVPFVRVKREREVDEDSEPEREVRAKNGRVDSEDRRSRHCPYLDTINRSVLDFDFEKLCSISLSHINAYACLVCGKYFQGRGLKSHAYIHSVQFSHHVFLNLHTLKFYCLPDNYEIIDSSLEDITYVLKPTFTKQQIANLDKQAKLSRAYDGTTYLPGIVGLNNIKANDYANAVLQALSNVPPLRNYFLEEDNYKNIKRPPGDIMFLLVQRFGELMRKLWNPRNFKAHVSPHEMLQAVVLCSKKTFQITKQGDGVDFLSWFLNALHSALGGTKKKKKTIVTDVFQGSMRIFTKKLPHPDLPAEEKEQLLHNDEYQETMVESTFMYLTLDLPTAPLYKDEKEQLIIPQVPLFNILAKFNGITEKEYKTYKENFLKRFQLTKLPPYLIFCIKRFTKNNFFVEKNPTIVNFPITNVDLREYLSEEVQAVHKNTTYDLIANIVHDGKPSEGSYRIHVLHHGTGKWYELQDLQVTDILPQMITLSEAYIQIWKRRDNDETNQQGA
How it was run: as §1

[5] = biological target: T4, USP4 (UniProt Q13107)
T4 sequence (whole entry): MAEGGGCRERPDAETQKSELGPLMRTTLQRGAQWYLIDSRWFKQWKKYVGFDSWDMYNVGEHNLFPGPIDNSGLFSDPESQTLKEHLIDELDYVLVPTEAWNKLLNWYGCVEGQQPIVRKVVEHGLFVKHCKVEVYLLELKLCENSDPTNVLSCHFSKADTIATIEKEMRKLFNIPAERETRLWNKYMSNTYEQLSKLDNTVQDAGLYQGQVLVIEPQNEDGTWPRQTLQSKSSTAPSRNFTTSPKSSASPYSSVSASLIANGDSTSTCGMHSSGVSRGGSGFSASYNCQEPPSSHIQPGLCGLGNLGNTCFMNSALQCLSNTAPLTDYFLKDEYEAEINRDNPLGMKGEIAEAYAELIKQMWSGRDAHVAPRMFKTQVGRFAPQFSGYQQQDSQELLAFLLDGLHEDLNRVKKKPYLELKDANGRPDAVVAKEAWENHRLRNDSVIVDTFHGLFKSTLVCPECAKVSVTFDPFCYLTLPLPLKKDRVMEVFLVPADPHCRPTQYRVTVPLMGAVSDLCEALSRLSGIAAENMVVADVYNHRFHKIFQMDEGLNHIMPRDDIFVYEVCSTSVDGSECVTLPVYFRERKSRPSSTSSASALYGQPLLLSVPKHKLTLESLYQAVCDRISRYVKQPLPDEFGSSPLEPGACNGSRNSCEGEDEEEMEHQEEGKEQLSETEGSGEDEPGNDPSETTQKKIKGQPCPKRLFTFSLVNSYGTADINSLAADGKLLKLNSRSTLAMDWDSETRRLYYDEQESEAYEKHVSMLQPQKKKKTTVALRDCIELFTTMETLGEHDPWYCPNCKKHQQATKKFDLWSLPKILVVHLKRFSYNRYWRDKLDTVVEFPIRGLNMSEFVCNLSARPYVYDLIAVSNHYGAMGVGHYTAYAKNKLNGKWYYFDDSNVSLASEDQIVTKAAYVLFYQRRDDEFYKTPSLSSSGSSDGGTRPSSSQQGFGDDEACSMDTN
How it was run: as §1

Measured: log2 ratio of Biotin-Ahx-Ub-VS probe labelling

Sequence of USP34 (Q70CQ2 whole entry, the tested form may be a part): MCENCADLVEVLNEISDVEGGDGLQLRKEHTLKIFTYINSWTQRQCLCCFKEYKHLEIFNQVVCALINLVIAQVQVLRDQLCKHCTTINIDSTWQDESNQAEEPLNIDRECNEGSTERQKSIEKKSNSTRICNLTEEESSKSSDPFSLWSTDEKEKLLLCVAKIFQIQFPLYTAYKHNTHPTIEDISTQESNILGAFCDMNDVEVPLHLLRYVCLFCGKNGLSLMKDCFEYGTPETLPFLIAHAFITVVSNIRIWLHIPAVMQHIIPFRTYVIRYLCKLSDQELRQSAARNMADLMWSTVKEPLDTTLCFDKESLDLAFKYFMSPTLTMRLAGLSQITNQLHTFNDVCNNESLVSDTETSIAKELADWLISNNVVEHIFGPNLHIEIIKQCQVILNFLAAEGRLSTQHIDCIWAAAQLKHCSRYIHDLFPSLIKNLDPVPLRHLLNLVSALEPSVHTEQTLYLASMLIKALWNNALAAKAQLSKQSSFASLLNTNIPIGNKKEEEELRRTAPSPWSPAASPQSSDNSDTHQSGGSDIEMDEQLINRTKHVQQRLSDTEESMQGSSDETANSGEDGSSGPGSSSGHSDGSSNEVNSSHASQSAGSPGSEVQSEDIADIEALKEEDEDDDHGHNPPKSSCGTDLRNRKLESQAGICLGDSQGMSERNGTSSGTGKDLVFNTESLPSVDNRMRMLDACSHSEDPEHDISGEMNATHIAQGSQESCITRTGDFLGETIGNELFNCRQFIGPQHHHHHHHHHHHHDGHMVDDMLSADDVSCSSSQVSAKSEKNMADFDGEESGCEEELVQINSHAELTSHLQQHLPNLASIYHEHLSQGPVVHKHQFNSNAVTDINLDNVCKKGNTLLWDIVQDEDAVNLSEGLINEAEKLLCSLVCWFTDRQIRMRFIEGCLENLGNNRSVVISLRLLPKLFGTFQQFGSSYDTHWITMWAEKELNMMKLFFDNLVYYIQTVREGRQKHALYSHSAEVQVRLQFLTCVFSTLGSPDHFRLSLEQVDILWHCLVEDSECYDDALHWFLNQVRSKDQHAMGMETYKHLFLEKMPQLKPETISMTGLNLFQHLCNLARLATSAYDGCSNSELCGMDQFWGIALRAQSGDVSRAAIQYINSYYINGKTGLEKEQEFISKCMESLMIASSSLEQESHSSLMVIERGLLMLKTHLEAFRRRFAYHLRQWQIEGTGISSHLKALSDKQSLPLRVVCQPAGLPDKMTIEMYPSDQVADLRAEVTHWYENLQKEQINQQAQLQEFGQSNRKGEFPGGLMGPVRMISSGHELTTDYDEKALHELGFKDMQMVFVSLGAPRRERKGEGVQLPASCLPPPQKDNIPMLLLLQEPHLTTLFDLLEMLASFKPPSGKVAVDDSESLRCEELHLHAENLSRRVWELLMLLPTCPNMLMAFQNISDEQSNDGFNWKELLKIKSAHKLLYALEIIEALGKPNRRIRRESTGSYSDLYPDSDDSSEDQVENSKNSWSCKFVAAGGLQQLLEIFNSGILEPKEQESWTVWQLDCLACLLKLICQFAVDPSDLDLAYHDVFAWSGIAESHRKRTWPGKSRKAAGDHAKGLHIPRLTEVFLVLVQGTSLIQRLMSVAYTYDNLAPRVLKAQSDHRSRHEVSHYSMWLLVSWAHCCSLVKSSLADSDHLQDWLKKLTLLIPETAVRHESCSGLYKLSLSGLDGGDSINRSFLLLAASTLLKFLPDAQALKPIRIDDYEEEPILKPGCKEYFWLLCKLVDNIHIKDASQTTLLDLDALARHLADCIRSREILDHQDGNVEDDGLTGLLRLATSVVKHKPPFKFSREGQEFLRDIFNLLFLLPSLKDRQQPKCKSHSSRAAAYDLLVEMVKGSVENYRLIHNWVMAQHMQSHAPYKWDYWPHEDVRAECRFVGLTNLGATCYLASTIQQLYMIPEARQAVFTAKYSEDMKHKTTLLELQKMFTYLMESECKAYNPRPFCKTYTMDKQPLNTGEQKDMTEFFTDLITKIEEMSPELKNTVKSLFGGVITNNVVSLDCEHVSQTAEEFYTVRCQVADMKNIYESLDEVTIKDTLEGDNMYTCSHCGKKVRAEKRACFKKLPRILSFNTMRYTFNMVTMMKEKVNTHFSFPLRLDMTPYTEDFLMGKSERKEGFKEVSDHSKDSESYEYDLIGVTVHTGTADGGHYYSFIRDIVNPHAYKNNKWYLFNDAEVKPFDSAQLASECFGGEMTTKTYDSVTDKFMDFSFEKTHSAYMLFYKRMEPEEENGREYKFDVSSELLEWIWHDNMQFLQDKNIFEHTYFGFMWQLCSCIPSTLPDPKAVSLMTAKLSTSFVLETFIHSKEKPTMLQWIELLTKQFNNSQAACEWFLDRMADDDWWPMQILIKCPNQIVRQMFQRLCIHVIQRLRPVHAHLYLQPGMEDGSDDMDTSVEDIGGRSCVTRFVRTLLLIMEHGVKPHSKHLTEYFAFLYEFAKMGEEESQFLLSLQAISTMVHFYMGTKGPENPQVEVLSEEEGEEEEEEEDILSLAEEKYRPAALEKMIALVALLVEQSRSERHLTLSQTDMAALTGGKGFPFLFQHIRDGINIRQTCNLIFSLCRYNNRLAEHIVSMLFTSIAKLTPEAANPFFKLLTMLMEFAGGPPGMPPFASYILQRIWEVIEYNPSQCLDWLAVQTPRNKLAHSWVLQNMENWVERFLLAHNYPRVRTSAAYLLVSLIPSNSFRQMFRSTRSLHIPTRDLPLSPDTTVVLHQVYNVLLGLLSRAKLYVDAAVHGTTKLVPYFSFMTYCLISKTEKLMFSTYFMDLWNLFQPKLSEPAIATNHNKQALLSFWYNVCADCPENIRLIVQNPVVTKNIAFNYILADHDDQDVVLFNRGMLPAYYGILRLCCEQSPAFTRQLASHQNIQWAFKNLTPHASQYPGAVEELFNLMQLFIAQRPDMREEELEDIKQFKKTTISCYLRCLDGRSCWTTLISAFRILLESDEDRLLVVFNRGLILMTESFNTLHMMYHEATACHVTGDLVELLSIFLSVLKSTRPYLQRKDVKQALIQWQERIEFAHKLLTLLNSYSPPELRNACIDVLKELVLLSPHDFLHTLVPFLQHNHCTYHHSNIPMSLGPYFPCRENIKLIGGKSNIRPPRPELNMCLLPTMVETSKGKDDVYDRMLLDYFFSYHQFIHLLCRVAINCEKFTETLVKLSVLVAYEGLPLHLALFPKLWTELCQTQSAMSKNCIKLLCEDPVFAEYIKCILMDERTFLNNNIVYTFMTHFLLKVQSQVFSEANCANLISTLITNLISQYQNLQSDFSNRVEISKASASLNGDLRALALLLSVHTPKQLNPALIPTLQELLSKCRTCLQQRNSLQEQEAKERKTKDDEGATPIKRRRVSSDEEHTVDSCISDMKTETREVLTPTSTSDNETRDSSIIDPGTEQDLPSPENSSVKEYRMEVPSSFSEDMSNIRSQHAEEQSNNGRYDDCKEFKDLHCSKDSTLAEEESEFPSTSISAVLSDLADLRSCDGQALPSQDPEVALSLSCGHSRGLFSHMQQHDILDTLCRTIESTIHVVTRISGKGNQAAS

Cl.O=C(CCl)N1CC(c2ccc(Br)cn2)C1
inactive: [1] -0.16 | [2] -0.222 | [3] -0.0763 | [4] -0.11 | [5] -0.285
